Rows were chosen to be rich in hits. Some 4.6% of all compounds tested hit in one or more screens of this group.
USP2a inhib: USP2a (human) protease inhibition | USP2a enzymatic assay, qHTS inhibition | Potency, µM (series often up to 38.3 µM), for inactives: top-dose activity change, negative = inhibition, hits mostly inhibitors | 60,000 compounds, 0.1% hits | O75604 | AID 927; note: nearly all actives have a fitted effect of over 60% in size
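USP2 core (20nM final) preincubated 30 min RT with compound, then Ub-PLA2 20nM and NBD C6-HPC 20uM final added; buffer 20mM Tris-HCl pH 8.0, 2mM CaCl2. Fluorescence Ex 460/Em 535 read at 0 and 2.5 h; normalized to NEM.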
15-hLO inh: blocks human 15-lipoxygenase activity | purified 15hLO-1, xylenol orange hydroperoxide absorbance | AID 887 | Potency, µM (top dose mostly 57.1 µM), inactives show at the highest dose activity change, negative = inhibition, hits mostly inhibitors | P16050 | 74,000 compounds, 1.4% hits; note: % is set by controls: 0 for no effect and ±100 for the full control effect; nearly all actives have a fitted effect of over 55% in size
Target sequence (P16050 whole entry, looked up): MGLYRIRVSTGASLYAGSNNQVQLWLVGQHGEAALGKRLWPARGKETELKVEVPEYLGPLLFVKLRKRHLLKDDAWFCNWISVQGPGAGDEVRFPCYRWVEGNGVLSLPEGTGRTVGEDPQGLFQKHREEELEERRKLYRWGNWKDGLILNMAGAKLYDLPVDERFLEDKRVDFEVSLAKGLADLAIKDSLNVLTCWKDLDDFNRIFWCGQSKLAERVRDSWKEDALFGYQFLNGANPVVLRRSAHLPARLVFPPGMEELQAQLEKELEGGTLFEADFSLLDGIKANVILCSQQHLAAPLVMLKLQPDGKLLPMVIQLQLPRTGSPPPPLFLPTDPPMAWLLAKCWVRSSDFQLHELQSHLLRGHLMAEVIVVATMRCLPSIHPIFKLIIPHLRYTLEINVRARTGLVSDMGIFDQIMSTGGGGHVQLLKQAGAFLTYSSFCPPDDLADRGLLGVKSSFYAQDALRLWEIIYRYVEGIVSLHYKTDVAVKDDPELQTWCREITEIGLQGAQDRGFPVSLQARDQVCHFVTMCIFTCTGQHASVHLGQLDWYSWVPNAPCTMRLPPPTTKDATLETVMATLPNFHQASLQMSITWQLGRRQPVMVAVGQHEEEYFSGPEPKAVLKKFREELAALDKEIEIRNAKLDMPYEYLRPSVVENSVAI
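Readout: Fe(III)-xylenol orange absorbance, 573-to-405 nm ratio as reaction progress. Enzyme 40 nM purified human 15hLO-1, substrate 50 uM arachidonic acid, 6 min RT after 15 min compound preincubation; Hepes pH 7.5 buffer with Triton X-100.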
Hsp90 Hop PPI: changes Hsp90-Hop TPR2A binding signal, up or down; AlphaScreen TPR2A-His6 binding biotin-Hsp90 C-terminal peptide; Potency, µM (top dose mostly 57 µM), without a hit: at the top dose activity change, negative = inhibition; 71,000 compounds, 0.44% hits; active = well fitted curve in either direction with a large enough effect; inconclusive = small, poorly fitted or top-dose-only effect, or another doubt; note: % is set by controls: 0 for no effect and ±100 for the full control effect
PK Bst: pyruvate kinase (B. stearothermophilus) modulation. Potency, µM. purified pyruvate kinase, luminescence ATP production; ribose 5-phosphate activator present at AC10. 51,000 compounds, 1.2% hits; in the data active = potency below about 11 µM; inconclusive = mostly about 12 µM to 25 µM;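 the screen sought inhibitors and activators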;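 note: scaled between full activation by ribose 5 phosphate and full inhibition by luteolin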
Tau filament bind: tau filament binding; P10636; recombinant tau filaments, thioflavin S fluorescence, 15 h; filaments grown with octadecylsulfate alongside compound; Potency, µM (top dose mostly 57.1 µM), without a hit: at the top dose activity change, negative = inhibition; 71,000 compounds, 2% hits;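 note: % is set by controls: 0 for no effect and ±100 for the full control effect; actives lower thioflavin S fluorescence by blocking filaments or displacing dye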
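Assay mix: 1 uM His-tagged tau, 30 uM sodium octadecylsulfate, thioflavine S dye in HEPES/NaCl/DTT buffer. Compound is added prior to the inducer. Fluorescence after 15 h at 37 C.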
GBA mod: alters purified human glucocerebrosidase activity; P04062; purified enzyme, resorufin glucoside fluorescence (screen aimed at inhibitors), 20 min; Potency, µM; 48,000 compounds, 1.1% hits; AID 360; in the data active = potency below about 15 µM; inconclusive = mostly about 16 µM to 33 µM;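 note: the screen sought inhibitors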
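Compounds titrated against 0.2 nM normal enzyme, 30 uM resorufin beta-D-glucopyranoside substrate, citrate/phosphate buffer with taurocholate and tween-20, pH 5.9. Reaction ran 20 min at room temperature; fluorescence (Ex 548/Em 600) gave AC50.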
Numbers without * were called inactive; i = inactive; ? = inconclusive; / = no result given; ! = not active in a repeat; [ ] = remark or other dose. Unless noted, calls come from the whole dose curve; as a rule, active = well fitted curve in the direction sought with a large enough effect; inconclusive = small, poorly fitted or top-dose-only effect, or another doubt; inactive = no such curve, though single readings can be large; an effect the other way counts as inactive or inconclusive. Potency is the fitted concentration of half-maximal effect.

SMILES | USP2a inhib | 15-hLO inh | Hsp90 Hop PPI | PK Bst | Tau filament bind | GBA mod
O=C(NCC1CCCO1)c1ccccc1-c1nc(-c2ccc(Cl)cc2)no1 (stereo unspecified) | 11% | -4% | 1% | 10* | 18% | i
O=C(COC(=O)c1cccs1)c1ccc2c(c1)OCCO2 | -3% | -2% | -5% | 0.29* | 15% | >77
Brc1ccc(NCc2nnc3n2CCCCC3)cc1 | -3% | 12% | -2% | >57 | -5% | >77
O=C(OCC(=O)N1CCN(C(=O)c2ccco2)CC1)c1cc(-c2ccc(F)cc2)nc2ccccc12 | 55% | -15% | -8% | 2.1* | 21% | >77
COc1cccc(NS(=O)(=O)c2ccc(Br)s2)c1 | 11% | -5% | -6% | >57 | -8% | 14*
CCn1c(C)cc(=S)c2ccccc21 | 2% | -26% | -4% | >57 | 5µM* | >77
COc1ccc(CC(=O)Nc2cccc(-c3nnc(-c4cccc(C)c4)o3)c2)cc1OC | 25% | -14% | -4% | / | i | 11*
COC(=O)CSc1nc2c(c(-c3ccco3)c1C#N)CCCC2 | 36% | 10µM* | -10% | >57 | 16µM* | >77
CC(C)(Oc1cccc2ccccc12)C(=O)O | -3% | 12% | -2% | ? | -6% | >77
CC1(C)Cc2noc(N)c2C(C)(C)N1O | -3% | 15% | -1% | >57 | -2% | >77
CCCS(=O)(=O)NCCc1cc2c(OC)ccc(OC)c2[nH]c1=O | -8% | 7% | ? | 6.4* | 0% | >77
Cc1ccc(-c2nc(-c3ccccn3)no2)cc1Cl | 13% | -10% | 2% | 0.54* | 49% | >77
O=C1C(c2ccncc2)=C(O)c2ccccc21 | -9% | -18% | -12% | ? | ? | >77
Cc1ccc(C)c(N2CCN(Cc3nnnn3C3CCCCC3)CC2)c1 | ? | -10% | 4% | >57 | 3% | /
COc1cccc(-c2nc(NCc3ccccc3OC)c3ccccc3n2)c1 | ? | 1% | ? | / | 47% | /
Cc1c(C(=O)N2CCOCC2)sc2nc(-c3ccccc3)cn12 | 0% | -1% | -6% | / | 3% | >77
COc1ccccc1-c1nc(-c2ccc(Br)cc2)no1 | / | 3% | 21% | / | 72% | /
c1ccc(-c2csc(N3CCCCCC3)n2)cc1 | -17% | ? | 11% | / | -10% | >77
COc1cccc(NC(=O)COC(=O)c2ccco2)c1 | 1% | 1% | -3% | >57 | -19% | >77
COc1ccc(S(=O)(=O)N2c3ccc(Cl)cc3[C@](O)(c3ccccc3Cl)[C@@H]2C(=O)N2CCC[C@H]2C(N)=O)cc1OC | / | 16µM* | / | / | / | /
O=C(NCC(=O)N1CCCC1)c1cccs1 | -16% | 6% | -6% | >57 | 1% | >77
CCC1CCCCN1c1nc(-c2ccncc2)nc2ccccc12 (stereo unspecified) | / | / | / | >26 | / | /
Oc1ccc(-c2[nH]ncc2-c2cccc3cccnc23)c(O)c1 | -8% | -5% | -3% | 5.9* | 6% | >77
CCCc1nc2ccccc2c(=O)n1/N=C/c1ccc(O)cc1 | 24% | -2% | -5% | >57 | -2% | >77
COc1ccc(Nc2cc(C(=O)NCCCN3CCN(C)CC3)c3ccccc3n2)c(OC)c1 | 0% | -16% | -8% | / | 13µM* | >77
SMILES | USP2a inhib | 15-hLO inh | Hsp90 Hop PPI | PK Bst | Tau filament bind | GBA mod
O=C(O)C1=CC(=C(c2ccc(O)c(C(=O)O)c2)c2ccc(O)c(C(=O)O)c2)C=CC1=O | 20µM*! | 2.5µM* | ? | / | -5% | /
O=C1CC2(CCCC2)CC(=O)N1CCNC[C@H]1COc2ccccc2O1 | / | -4%[25.6 µM] | -2% | / | 32µM* | /
CCOC(=O)c1cc(-c2ccco2)nc2c1c(C)nn2CCC#N | 35% | ? | -11% | >57 | 16µM* | >77
COc1cccc(Nc2ncc3ncc(=O)n(CCC#N)c3n2)c1 | 23% | 2% | -3% | / | -7% | /
Cc1cc(C)n(-c2nc3ccccc3nc2N2CCN(C(=O)c3ccc(Cl)cc3)CC2)n1 | 37% | -3% | 23% | ? | -14% | >77
Cc1cnc(CNc2nc(-c3ccoc3)nc3ccccc23)cn1 | 100% | 8% | -11% | / | 0% | /
O=C(Nc1ccc2nc(-c3cccs3)[nH]c2c1)c1ccco1 | 9% | -4% | -7% | 9.5* | -6% | ?
CCOC(=O)Cc1nnc2c(Nc3ccc(Cl)cc3)nc3nonc3n12 | 35% | -11% | -5% | >57 | 16µM* | >77
COc1cc(NC(=O)c2ccc3c(c2)OCO3)ccc1NC(=O)C(C)C | 10% | 2% | -6% | 7.1* | 4% | >77
COc1ccc(-c2oc3ncnc(NCCCN4CCOCC4)c3c2-c2ccc(OC)cc2)cc1 | 43% | -17% | -6% | >57 | 15% | ?
COC(=O)c1cc(NCc2c(F)cccc2Cl)ccc1N1CCOCC1 | -2% | 16µM* | 0% | >57 | ? | >77
Cc1ccccc1Cn1cc(NC(=O)c2cc3nc(-c4ccco4)cc(C(F)(F)F)n3n2)cn1 | 38% | ? | -6% | >57 | 3.2µM* | >77
COc1nc(-c2ccccc2)ccc1-c1noc(-c2ccccc2F)n1 | -5% | 13% | 1% | >57 | 4% | 3.8*
Cc1cc2ccccc2c(=O)n1CC(=O)Nc1ccc2c(c1)OCO2 | 7% | -2% | -3% | >57 | 6% | >77
Cc1cc(C(=O)CSc2nnc(-c3ccco3)o2)c(C)n1-c1ccc2c(c1)OCCO2 | 21% | -25% | -7% | >57 | ? | >77
Cc1nnc(SCC(=O)Nc2nccs2)s1 | 0% | -1% | -5% | >57 | -3% | >77
CCN(CC)CCOC(=O)C1(c2ccc([N+](=O)[O-])cc2)CCCC1 | -2%[17.1 µM] | ? | -4% | / | 13µM*! | /
O=C(CN1c2cccc3cccc(c23)S1(=O)=O)NCc1ccc2c(c1)OCO2 | 29%[7.66 µM] | -12%[11.4 µM] | ? | / | 7%[11.4 µM] | /
O=C(Nc1ccc2ccccc2c1)c1cnccn1 | 35% | -13% | -7% | / | 25µM* | >77
O=C(COC(=O)COc1ccc(Nc2ccccc2)cc1)NCc1ccco1 | 22% | ? | -16% | >57 | -28% | /
CCCCOC(=O)c1cccc(NC(=O)CCC(=O)O)c1 | 0% | -8% | 2% | / | -8% | /
